Source: PubChem
Sa RN4220 lethal – S. aureus RN4220 growth inhibition; 330,000 compounds, 0.33% hits; AID 1259311; OD600, 16 h; inhibition, % (concentration not given with the values); in the data active means inhibition above about 85%;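 further: plate controls were untreated cells for no effect and reference antibiotic for full effect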
BJeLR viability – BJeLR cell viability loss | BJeLR (HRASV12) viability, CellTiter-Glo ATP luminescence, 48 h | 300,000 compounds, 0.17% hits | inhibition, % (concentration not given with the values); in the data active means inhibition above about 50%
PrPC TRFRET – inhibitors of human cell surface prion protein PrPC; P04156; TR-FRET read-out; inhibition, % at 13.8 µM; 370,000 compounds, 0.43% hits; in the data active means inhibition above about 24%; further: 0% = median of the test wells and 100% = reference compound wells
Sa ugtP lethal – kills S. aureus RN4220 lacking UgtP. S. aureus RN4220 ugtP deletion, OD600 growth, 16 h. growth inhibition, % (no concentration beside the values). 330,000 compounds, 0.54% hits; in the data active means growth inhibition above about 68%;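 further: plate controls were untreated wells for no effect and antibiotic for full effect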
Active calls of the source: *; . = not tested or not shown; ! = not active in a repeat. Compounds with a hit are over-represented: about 0.95% of the library has one in this group of screens.

SMILES	Sa RN4220 lethal	BJeLR viability	PrPC TRFRET	Sa ugtP lethal
Cc1[nH]n2c(=O)cc(C(C)(C)C)nc2c1-c1ccccc1	65	6	9	96*
Cc1ccc(/C=C2\C(=O)Nc3ccccc32)o1	60	.	-5	100*
Clc1ccc2c(c1)c1cc(Cl)ccc1n2CN1CCOCC1	62	-5	8	84*
Cn1c(O)c(/C=N/NC(=O)c2cc3ccccc3cc2O)c2ccccc21	.	6	-8	.
Cc1c(C=NNc2nc3ccccc3[nH]2)c2ccccc2n1C	99*	.	.	99*
Cc1nnsc1C(=O)N/N=C/c1ccc2ccccc2c1O	.	61*	-2	.
CC(=NNc1ccc(C)cc1)C1(C)N(O)C(C)(C)C(c2ccco2)=[N+]1[O-] (configuration not stated)	1	.	.	-2
COc1ccc(Cn2cc(CN3[C@H](CC(C)C)COc4cc(Br)ccc4S3(=O)=O)nn2)cc1	.	.	5	.
CCCC(=O)OC[C@H]1CN(C2CCCC2)S(=O)(=O)c2c(Oc3ccc(C(C)(C)C)cc3)cccc2O1	.	.	6	.
COCCNC(=O)C(C)Oc1ccccc1 (configuration not stated)	3	1	0	2
COc1cccc2cc(C(=NO)c3ccccc3)oc12	4	.	.	-2
COc1ccc(/C=C2\SC(=S)N(NS(=O)(=O)c3ccccc3)C2=O)c(OC)c1	69	-2	-9	91*
CCOC(=O)C1CCN(c2c(C(=O)c3ccccc3)cnc3ccc(CC)cc23)CC1	39	10	-3	94*
O=C(Nc1nnc(-c2ccc(F)cc2)o1)c1cc(Cl)sc1Cl	100*	-14	-1	99*
Cc1ccc(C2=[N+]([O-])C3(CCCCCC3=NNC(N)=O)N(O)C2(C)C)o1 (configuration not stated)	-9	.	.	-3
CCC(C)C1CN(C(C)CN2CCCC2CN2C(N)=NCC2Cc2ccccc2)C(=N)N1CCc1ccc(Cl)c(Cl)c1 (configuration not stated)	100*	.	.	98*
O=C1C=C(c2cccs2)C[C@H](c2ccccc2)[C@H]1n1nnc([N+](=O)[O-])n1	72	83*	-8	98*
Cc1ccc(-c2csc(N(CC3CCCO3)C(=O)c3ccco3)n2)cc1 (configuration not stated)	6	13	1	18
COc1ccc(/C=C/C(=O)c2c(O)ccc3c(C)cc(=O)oc23)cc1	5	1	-3	89*
CCN1/C(=C\C(=S)Nc2ccccc2)Sc2ccccc21	-4	6	23	0
O=C(c1ccc(CS(=O)Cc2cccc(Cl)c2)o1)N1CCN(c2ccc(F)cc2)CC1 (configuration not stated)	.	.	0	.
O=C(NN=Cc1ccc(Cl)cc1)C(=O)N1CCCCCC1	7	.	.	5
N#CC(c1ccc(Cl)cc1)c1ccc2c(C(F)(F)F)cc(C(F)(F)F)nc2n1 (configuration not stated)	101*	42	10	101*
COc1ccc(C=C2SC(=S)NC2=O)cc1	.	.	1	.
COc1cccc(NC(=S)NN=C2CC3CCC2(C)C3(C)C)c1 (configuration not stated)	7	.	.	7
SMILES	Sa RN4220 lethal	BJeLR viability	PrPC TRFRET	Sa ugtP lethal
CCCCCCCCCCCCCCCC[n+]1ccc(C=NO)cc1	101*	.	.	101*
COc1ccc(C(=O)Nc2nnc(C3=COCCO3)o2)cc1	0	-1	-1	-6
COc1cc(C=NNC(=O)c2ccc(Cn3cc([N+](=O)[O-])cn3)o2)cc(Br)c1O	1	.	.	0
COc1ccc(-c2nnc(NC(=O)c3ccc([N+](=O)[O-])o3)o2)c(OC)c1	2	-7	-5	96*
COC(=O)CN1C(=O)C2C(C)C3=C4C(CC(C(=O)OC)=CC(C(=O)OC)C4[C@@](C)(NC(=O)c4ccccc4)C3=O)C2C1=O (some centres not stated)	2	.	.	4
CCOC(=O)[C@]12CCCC=C1N(Cc1ccc(OC)cc1)C(=O)[C@@H]2CC(=O)NCCC(C)C	.	.	1	.
Cc1noc(C)c1S(=O)(=O)Nc1ccc2c(c1)C(=O)N(C(C)CO)CC(C)C(CN(C)Cc1ccc(C(=O)O)cc1)O2 (configuration not stated)	1	.	.	-11
CNC(=S)N/N=C/c1ccc(-c2ccc(Cl)c([N+](=O)[O-])c2)o1	.	1	-15	.
O=C(CCCN1C(=O)/C(=C/c2cccc(Br)c2)SC1=S)NCCCN1CCOCC1	1	77*	6	10
COc1ccc(C(=O)NN(C)c2nc(C(F)(F)F)nc3ccccc23)cc1	-4	60*	8	3
C=C1c2c(Cl)ccc(O)c2C(O)=C2C(=O)[C@]3(O)C(O)=C(C(N)=O)C(=O)C(N(C)C)C3C(O)C12 (some centres not stated)	100*	.	.	100*
Cc1ccc(S(=O)(=O)N2[C@@H](c3ccc(C(C)(C)C)cc3)C(C(=O)O)=CC[C@H]2c2ccc(C(C)C)cc2)cc1	97*	.	-4	88*
COc1cc(OC)cc(-c2sc3ccc(OC)cc3c2-c2ccc(O)cc2)c1	99*	.	0	100*
COc1ccc(S[C@]2(C(=O)N3CCN(C(C)=O)CC3)CC(=O)N(C(=O)Nc3ccc(C)c(Cl)c3)[C@@H]2c2ccc(OC)cc2)cc1	.	.	10	.
Oc1c(C(c2ccc(Cl)cc2)N2CCCC2)cc(Cl)c2cccnc12 (configuration not stated)	100*	-11	4	100*
CC(CS(=O)(=O)c1ccc(Cl)c(Cl)c1)=NNC(N)=S	10	.	.	1
O=C(O)C(Cc1ccccc1)N1C(=O)c2c(Cl)c(Cl)c(Cl)c(Cl)c2C1=O (configuration not stated)	39	0	2	86*!
O=C(/C=C/c1ccco1)NC(=S)Nc1ccccc1N1CCCC1	-2	-9	-1	99*
CS(=O)(=O)c1ccc2nc(NC(=O)c3ccc(NS(=O)(=O)c4ccc(F)c(F)c4)cc3)sc2c1	3	3	3	12
CCn1ncc(C=NO)c1C	-3	.	.	-1
Cc1cc(Cl)n2c(nc3cc(F)c(F)cc32)c1C#N	42	128*	-8	83
CCC1CCCCN1S(=O)(=O)c1ccc(C(=O)Nc2nnc(-c3ccccc3Cl)o2)cc1 (configuration not stated)	99*	17	.	98*
CSc1nc(Cl)c(Cc2ccc(OCC(C)C)cc2)c(N2CCOCC2)n1	-3	-12	6	94*
O=C(/C=C/c1ccccc1)N1CCN(CCN2C(=O)c3cccc4cccc(c34)C2=O)CC1	83	0	-13	98*
Fc1ccc(NC(=S)NN=Cc2ccccc2Cl)cc1	-4	.	5	86*
Cc1ccc(CSc2nnc(SCC(=O)NN=C/C=C/c3ccco3)s2)cc1	3	.	.	5
O=C1NC2C(=CC(O)C(O)C2O)c2cc3c(cc21)OCO3 (configuration not stated)	.	.	91*	.
COc1ccc(S(=O)(=O)NN=Cc2ccc(OCCN3CCOCC3)c(OC)c2)cc1	2	.	.	3
COC(=O)C1=C(C)N(Cc2ccccc2)C(=NCCCOC(C)C)NC1c1ccccc1 (configuration not stated)	4	.	.	-7
